Assay outcomes (PubChem BioAssay)
Only some compounds are listed: those with a hit (about 1.1% of all), similar ones and a draw of the others.
PTAP TSG101 blk: blocks PTAP/TSG101 interaction to inhibit HIV-1 budding | Q99816 | Fluorescence polarization, FITC-PTAP peptide / Tsg101 binding | Potency, µM (doses to about 115 µM), for inactives: top-dose activity change, negative = inhibition, hits mostly inhibitors | 340,000 tested, under 10 active | AID 493005; active means well fitted inhibition curve with a large enough effect in the main read-out, with a control signal flat, not every such curve was filed as active; inconclusive means small, poorly fitted or top-dose-only effect, or effect the other way, or a change in a side signal; inactive means no such curve, though single readings can be large or run the other way; further: % of control where 0% means no effect
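Fluorescence anisotropy tracks displacement of a FITC-tagged PTAP peptide (50 nM) from the Tsg101 binding domain (10 uM), following a 20 min room-temperature incubation at pH 7.5.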
Eya2 phos inh: blocks the phosphatase activity of human Eya2; O00167; actives 0.006% (n = 330,000); Potency, µM (doses to about 76.9 µM), without a hit: at the highest dose activity, negative = inhibition, most hits filed as inhibitors; recombinant Eya2, OMFP fluorescence dephosphorylation (OMFP is methylfluorescein phosphate); AID 488837; further: on the % scale 0 is the no-effect control and ±100 the full control effect
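Eya2 protein (added as 0.2 uM solution) was preincubated with compound for 10 min at ambient temperature in 50 mM HEPES pH 7.5, 50 mM NaCl, 5 uM MgCl2, 0.05% BSA, 1 mM DTT. OMFP (added at 50 uM) then reacted 10 min; fluorescence read at 485/525 nm.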
USP2a block: blocks human ubiquitin-specific protease USP2a. actives 0.01% (n = 330,000). AID 463254. O75604. USP2 core, Ub-CHOP2 coupled fluorogenic reporter, 485/531. Potency, µM (titrated, usually from 38.3 µM), inactives show top-dose activity change, negative = inhibition, actives largely listed as inhibitors;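 further: plate controls were DMSO wells for no effect and full inhibition by NEM control for full effect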
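Deubiquitinase activity read as fluorescence (485/531 nm) after Ub-CHOP2 cleavage activates the enterokinase reporter on its substrate; USP2 core 10nM, Ub-CHOP2 and substrate 25nM each, 30min compound preincubation then 60min RT; data normalized to NEM, curves fitted.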
12-LOX inh: ALOX12 (human) lipoxygenase inhibition | P18054 | purified 12hLO, xylenol orange hydroperoxide absorbance | Potency, µM (top dose mostly 108 µM), for the others: at the highest dose activity change, negative = inhibition, most hits filed as inhibitors | actives 1.1% (n = 580,000); further: on the % scale 0 is the no-effect control and ±100 the full control effect
Target sequence (P18054 whole entry, looked up): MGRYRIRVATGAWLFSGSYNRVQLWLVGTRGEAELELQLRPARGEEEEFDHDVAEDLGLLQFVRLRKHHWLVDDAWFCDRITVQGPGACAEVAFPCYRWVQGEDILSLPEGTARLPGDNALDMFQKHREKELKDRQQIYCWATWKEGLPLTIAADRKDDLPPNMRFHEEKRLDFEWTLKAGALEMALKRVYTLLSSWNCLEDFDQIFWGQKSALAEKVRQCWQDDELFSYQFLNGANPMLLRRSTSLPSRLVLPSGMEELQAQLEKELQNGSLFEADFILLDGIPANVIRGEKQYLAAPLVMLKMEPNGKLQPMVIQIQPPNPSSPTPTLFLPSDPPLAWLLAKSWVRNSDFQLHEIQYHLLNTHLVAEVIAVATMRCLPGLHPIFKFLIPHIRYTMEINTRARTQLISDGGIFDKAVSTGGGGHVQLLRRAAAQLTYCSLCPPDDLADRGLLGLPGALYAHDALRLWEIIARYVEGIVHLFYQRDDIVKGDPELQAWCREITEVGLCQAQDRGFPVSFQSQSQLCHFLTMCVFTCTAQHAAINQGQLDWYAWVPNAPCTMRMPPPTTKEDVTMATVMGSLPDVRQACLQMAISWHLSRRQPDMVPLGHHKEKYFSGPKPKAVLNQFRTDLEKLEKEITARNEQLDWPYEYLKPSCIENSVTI
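Purified human 12hLO (150 nM final) in 25 mM Hepes, 0.01% Triton X-100, pH 7.0 was preincubated 15 min at room temperature with compound. Then 40 uM arachidonic acid was added, 30 min. Hydroperoxide was read by Fe-XO absorbance ratio 573/405 nm.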
An asterisk follows results filed as active; ? = inconclusive; nt = no result shown; ! = not active in a repeat; [ ] = dose if it differs, or a comment. Unless noted, the call rests on the fitted dose curve; in most records, active means well fitted curve in the direction sought with a large enough effect; inconclusive means small, poorly fitted or top-dose-only effect, or another doubt; inactive means no such curve, though single readings can be large; an effect the other way counts as inactive or inconclusive. Potency means the concentration at half of the fitted maximal effect.

SMILES	PTAP TSG101 blk	Eya2 phos inh	USP2a block	12-LOX inh
COc1ccc(OC)c(C2C=C(C34CC5CC(CC(C5)C3)C4)NC(=S)N2)c1 (stereo unspecified)	0%	-1%	1%	32µM*
COc1ccc(C(=O)N2CCC(Oc3nccnc3N(C)C)C2)c(OC)c1 (stereo unspecified)	nt	nt	nt	46%
Cc1onc(-c2ccccc2)c1C(=O)NC(=S)NNC(=O)c1ccncc1	0%	5%	4%	-15%
O=C(Nc1ccnn1C1CCN(Cc2ccc(OC(F)F)cc2)CC1)C1CCCC1	0%	-5%	-2%	?
CC(C)N1CC2CCC(C1)N2Cc1cccc(-c2cccs2)c1	nt	nt	nt	3%[6.33 µM]
CC(=O)Nc1ccc2c(O)cc(S(=O)(=O)O)cc2c1	-8%	nt	nt	?
N#CC1=C2SCN(c3ccccc3)CN2C(=O)CC1c1c(Cl)cccc1Cl (stereo unspecified)	0%	3%	0%	3.2µM*
Cc1ccc(-c2cc3c(=O)n(CCNC(=O)c4ccc[nH]c4=O)ccn3n2)cc1C	nt	nt	nt	-4%
CN(C)c1ccc(NC(=S)N[C@H]2CO[C@H]3[C@@H]2OC[C@H]3OC(=O)Nc2cccc3ccccc23)cc1	nt	nt	nt	11%
Cc1ccc(Cc2c(-c3ccco3)nc3c4ccccc4ccn23)cc1	nt	nt	nt	5µM*
CC(C)c1ccc(C(=O)N2CCC(C3CCNC3)CC2)cc1 (stereo unspecified)	nt	nt	nt	41%
CC(C)c1ccc(C2C3=C(CC(C)(C)CC3=O)OC3=C2C(=O)CC(C)(C)C3)cc1	nt	nt	nt	-19%
Cc1nnc(N/N=C/c2cccc(OCc3ccc(Cl)c(Cl)c3)c2)n1N	-1%	-9%	3%	18µM*
CCc1nc(CN(C)C(C(=O)O)c2ccc(C(C)(C)C#N)cc2)no1 (stereo unspecified)	nt	nt	nt	-6%
C/C(=N\NC(=S)NC1CCCCC1)c1ccccc1	0%	7%	3%	25µM*
O=C(CCCn1c(SCC(=O)c2ccc(O)c(O)c2)nc2ccccc2c1=O)NCC1CCCO1 (stereo unspecified)	-7%	8%	-1%	1.8µM*
CS(=O)(=O)Nc1cccc(-c2ccc3ncnc(Nc4ccc(F)cc4)c3c2)c1	nt	nt	nt	18µM*
CCOC(=S)N/C(=N\S(=O)(=O)c1ccccc1)c1ccccc1	-3%	-12%	1%	?
Cc1ccc(C(=O)N2CCCC3(C2)Nc2cccnc2NC3=NC2CCCC2)cc1F (stereo unspecified)	nt	nt	nt	62%
CC(C)=CC1C(C(=O)NC23CC4CC(CC(C4)C2)C3)C1(C)C (stereo unspecified)	nt	nt	nt	-1%
C#CCOCCOCCOCCNc1nc(N2CCN(C(=O)CCCCCCCCCCNC(=O)[C@H]([C@@H](C)CC)n3cc(CCCCN=C(N)N)nn3)CC2)nc(N2CCN(C(=O)CCCCCCCCCCNC(=O)[C@H](CCCN=C(N)N)n3cc(C[C@@H](C)CC)nn3)CC2)n1	nt	-24%	11µM*	nt
CC(C)Sc1oc(-c2ccco2)nc1S(=O)(=O)c1ccc(F)cc1	-4%	0%	4%	28µM*!
